The term AC50 denotes the concentration at which the activity in the assay is half-maximal.

Experimental findings from PubChem BioAssay (EPA / NIEHS) are described below.

Records with an inconclusive call do not appear. Active and inactive are the calls of the source. The calls were made as follows: active = hit-call score of the fitted dose curve at least 0.9, where 1 is the maximum; inconclusive = response in the unintended direction; inactive = score below 0.9.

In test [1] the target is human Peroxisome Proliferator-activated Receptor alpha (PPARa), PPARA (gene 5465) (UniProt Q07869). Description: ATG_PPARa_TRANS: Attagene TRANS-FACTORIAL HepG2 Assay for human Peroxisome Proliferator-activated Receptor alpha (PPARa) (AID 2283001). The essentials:
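Transient HepG2 transfection, GAL4-UAS reporters, NR-Gal4 chimeras; 24 h compound exposure. Readout: reporter transcripts by RT-PCR, 6-FAM primer extension, HpaI digest, capillary electrophoresis. Positive direction vs DMSO baseline.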

Test [2] has as its target Peroxisome proliferator-activated receptor gamma (Homo sapiens) (UniProt P37231). As to the kind of experiment: ATG_PPARg_TRANS: Attagene TRANS-FACTORIAL HepG2 Assay for human Peroxisome Proliferator-activated Receptor-gamma (PPARg) (AID 2283007). The procedure, abridged:
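Twenty-four hours after chemical dosing of transiently transfected HepG2 cells, isolated RNA was converted to cDNA, reporter sequences amplified and 6-FAM-labelled, then HpaI-digested and analysed by capillary electrophoresis. Signal increase against DMSO was fitted.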

Test [3] has as its target Nuclear receptor subfamily 1 group I member 2 (Homo sapiens) (UniProt O75469). As to the kind of experiment: ATG_PXR_TRANS: Attagene TRANS-FACTORIAL HepG2 Assay for human Pregnane X Receptor (PXR) (AID 2283008). The essentials: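 Trans-factorial format: exogenous NR-Gal4 fusion activity, not endogenous factor, in transfected human HepG2 liver cells. After 24 h dosing, RNA isolated, reverse-transcribed, amplified and resolved by capillary electrophoresis; induction scored versus DMSO.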

Test [4] deals with human Retinoic Acid Receptor gamma (RARg), RARG (gene 5916) (UniProt P13631). Description: ATG_RARg_TRANS: Attagene TRANS-FACTORIAL HepG2 Assay for human Retinoic Acid Receptor gamma (RARg) (AID 2283009). The essentials:
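Readout: reporter transcript levels via RT-PCR, 6-FAM primer-extension labelling, HpaI digestion and capillary electrophoresis. Cells: HepG2 carrying transfected RARg-GAL4 chimera plus UAS reporter set. Dosing 24 h; DMSO negative control.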

The target of test [5] is human Peroxisome Proliferator-activated Receptor delta (PPARd), PPARD (gene 5467) (UniProt Q03181). As to the kind of experiment: ATG_PPARd_TRANS: Attagene TRANS-FACTORIAL HepG2 Assay for human Peroxisome Proliferator-activated Receptor delta (PPARd) (AID 2283002). The essentials:
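Read-out: reporter mRNA induction, quantified by fluorescent RT-PCR products resolved by capillary electrophoresis. Human HepG2 liver cells carried transiently transfected Gal4-UAS reporter constructs with chimeric NR-Gal4 fusions. Cells were dosed for 24 h; DMSO served as baseline.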

Test [6] has as its target Retinoic acid receptor alpha (Homo sapiens) (UniProt P10276). Description: ATG_RARa_TRANS: Attagene TRANS-FACTORIAL HepG2 Assay for human Retinoic Acid Receptor alpha (RARa) (AID 2283005). The procedure, abridged: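 HepG2 transiently transfected with multiplex GAL4-UAS reporter units including a human RARa–GAL4 chimera; 24 h compound exposure. Reporter mRNA quantified by RT-PCR, 6-FAM labeling and capillary electrophoresis; gain of signal versus DMSO.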

Test [7] concerns the target human Retinoic Acid Receptor beta (RARb), RARB (gene 5915) (UniProt P10826). As to the kind of experiment: ATG_RARb_TRANS: Attagene TRANS-FACTORIAL HepG2 Assay for human Retinoic Acid Receptor beta (AID 2283004). The essentials:
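Transient transfection of HepG2 with multiple reporter units → chemical dosing, 24 h → total RNA isolation → RT with oligo(dT) → reporter-specific PCR, 6-FAM primer extension, HpaI digest → capillary electrophoresis. Positive direction vs DMSO control.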

Nuclear receptor subfamily 1 group I member 2 (Homo sapiens), sequence (O75469 whole entry, looked up, the tested form may be a part): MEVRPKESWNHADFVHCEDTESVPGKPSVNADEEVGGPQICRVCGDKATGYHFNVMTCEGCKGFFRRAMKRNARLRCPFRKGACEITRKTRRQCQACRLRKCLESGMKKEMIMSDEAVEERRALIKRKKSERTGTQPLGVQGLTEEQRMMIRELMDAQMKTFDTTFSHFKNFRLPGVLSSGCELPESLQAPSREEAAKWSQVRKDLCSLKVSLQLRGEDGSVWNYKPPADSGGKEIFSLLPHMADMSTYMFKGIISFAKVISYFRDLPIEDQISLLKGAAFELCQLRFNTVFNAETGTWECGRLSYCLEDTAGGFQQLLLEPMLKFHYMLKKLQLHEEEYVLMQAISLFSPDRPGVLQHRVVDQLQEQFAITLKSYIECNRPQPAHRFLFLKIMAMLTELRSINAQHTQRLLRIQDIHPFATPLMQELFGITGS
human Retinoic Acid Receptor gamma (RARg), RARG (gene 5916), sequence (P13631 whole entry, looked up, the tested form may be a part): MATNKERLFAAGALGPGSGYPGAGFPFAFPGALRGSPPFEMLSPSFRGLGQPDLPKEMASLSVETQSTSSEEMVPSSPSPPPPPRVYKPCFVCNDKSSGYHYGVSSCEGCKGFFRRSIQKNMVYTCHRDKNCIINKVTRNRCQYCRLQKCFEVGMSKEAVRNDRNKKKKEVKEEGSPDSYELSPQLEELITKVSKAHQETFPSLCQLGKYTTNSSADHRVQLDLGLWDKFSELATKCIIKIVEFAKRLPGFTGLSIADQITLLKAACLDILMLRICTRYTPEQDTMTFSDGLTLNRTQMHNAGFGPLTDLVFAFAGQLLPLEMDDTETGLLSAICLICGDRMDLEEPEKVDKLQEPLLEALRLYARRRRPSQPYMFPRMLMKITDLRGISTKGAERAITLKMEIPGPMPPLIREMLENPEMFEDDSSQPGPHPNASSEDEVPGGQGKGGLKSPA
Retinoic acid receptor alpha (Homo sapiens), sequence (P10276 whole entry, looked up, the tested form may be a part): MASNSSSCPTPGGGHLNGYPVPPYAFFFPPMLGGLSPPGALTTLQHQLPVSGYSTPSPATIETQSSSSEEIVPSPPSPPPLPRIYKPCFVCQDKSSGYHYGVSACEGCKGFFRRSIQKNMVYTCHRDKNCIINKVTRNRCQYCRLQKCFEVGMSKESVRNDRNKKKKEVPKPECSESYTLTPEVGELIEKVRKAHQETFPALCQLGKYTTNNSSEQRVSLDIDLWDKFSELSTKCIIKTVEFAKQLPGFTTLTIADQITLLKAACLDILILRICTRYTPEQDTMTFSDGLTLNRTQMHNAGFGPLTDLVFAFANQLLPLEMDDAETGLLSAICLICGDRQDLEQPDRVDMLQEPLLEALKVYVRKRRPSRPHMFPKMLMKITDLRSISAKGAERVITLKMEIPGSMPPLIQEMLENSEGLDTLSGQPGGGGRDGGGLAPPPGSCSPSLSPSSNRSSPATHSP
Peroxisome proliferator-activated receptor gamma (Homo sapiens), sequence (P37231 whole entry, looked up): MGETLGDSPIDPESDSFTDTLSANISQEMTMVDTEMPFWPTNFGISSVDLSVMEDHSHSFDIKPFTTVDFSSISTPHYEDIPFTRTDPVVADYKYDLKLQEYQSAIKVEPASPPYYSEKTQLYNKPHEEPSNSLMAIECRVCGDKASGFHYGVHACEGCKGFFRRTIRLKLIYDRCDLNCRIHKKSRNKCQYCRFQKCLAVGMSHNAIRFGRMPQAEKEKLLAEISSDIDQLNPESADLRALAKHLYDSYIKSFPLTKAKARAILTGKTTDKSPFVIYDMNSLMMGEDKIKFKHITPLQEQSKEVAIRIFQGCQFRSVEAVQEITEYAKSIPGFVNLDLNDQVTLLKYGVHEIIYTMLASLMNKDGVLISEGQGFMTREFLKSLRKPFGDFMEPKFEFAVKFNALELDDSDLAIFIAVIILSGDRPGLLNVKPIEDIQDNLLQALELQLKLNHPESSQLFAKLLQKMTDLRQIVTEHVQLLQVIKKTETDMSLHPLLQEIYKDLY
human Retinoic Acid Receptor beta (RARb), RARB (gene 5915), sequence (P10826 whole entry, looked up): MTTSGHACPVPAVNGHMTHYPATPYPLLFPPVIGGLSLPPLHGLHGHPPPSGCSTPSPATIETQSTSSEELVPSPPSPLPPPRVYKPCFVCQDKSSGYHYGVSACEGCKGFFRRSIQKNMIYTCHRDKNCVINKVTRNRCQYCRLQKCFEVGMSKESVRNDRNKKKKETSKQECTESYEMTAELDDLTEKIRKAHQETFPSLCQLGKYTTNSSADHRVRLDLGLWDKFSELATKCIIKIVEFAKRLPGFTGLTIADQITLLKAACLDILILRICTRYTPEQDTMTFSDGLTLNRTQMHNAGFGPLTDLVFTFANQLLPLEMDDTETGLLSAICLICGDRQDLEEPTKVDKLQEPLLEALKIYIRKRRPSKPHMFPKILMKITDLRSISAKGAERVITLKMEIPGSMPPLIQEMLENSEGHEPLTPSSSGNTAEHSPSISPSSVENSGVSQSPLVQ
human Peroxisome Proliferator-activated Receptor alpha (PPARa), PPARA (gene 5465), sequence (Q07869 whole entry, looked up, the tested form may be a part): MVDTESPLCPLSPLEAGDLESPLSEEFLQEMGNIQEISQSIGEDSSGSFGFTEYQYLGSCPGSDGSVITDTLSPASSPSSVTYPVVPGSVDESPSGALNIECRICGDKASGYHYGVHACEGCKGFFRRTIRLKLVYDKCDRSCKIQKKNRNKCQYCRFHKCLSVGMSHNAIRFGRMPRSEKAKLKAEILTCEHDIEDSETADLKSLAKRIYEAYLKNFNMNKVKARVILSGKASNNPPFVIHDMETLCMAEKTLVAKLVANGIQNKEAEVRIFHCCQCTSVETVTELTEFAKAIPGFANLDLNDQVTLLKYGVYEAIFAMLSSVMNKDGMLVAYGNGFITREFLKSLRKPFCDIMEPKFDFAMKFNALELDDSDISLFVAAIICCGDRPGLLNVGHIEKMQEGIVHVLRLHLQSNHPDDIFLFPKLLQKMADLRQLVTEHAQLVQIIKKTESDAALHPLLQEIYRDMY
human Peroxisome Proliferator-activated Receptor delta (PPARd), PPARD (gene 5467), sequence (Q03181 whole entry, looked up, the tested form may be a part): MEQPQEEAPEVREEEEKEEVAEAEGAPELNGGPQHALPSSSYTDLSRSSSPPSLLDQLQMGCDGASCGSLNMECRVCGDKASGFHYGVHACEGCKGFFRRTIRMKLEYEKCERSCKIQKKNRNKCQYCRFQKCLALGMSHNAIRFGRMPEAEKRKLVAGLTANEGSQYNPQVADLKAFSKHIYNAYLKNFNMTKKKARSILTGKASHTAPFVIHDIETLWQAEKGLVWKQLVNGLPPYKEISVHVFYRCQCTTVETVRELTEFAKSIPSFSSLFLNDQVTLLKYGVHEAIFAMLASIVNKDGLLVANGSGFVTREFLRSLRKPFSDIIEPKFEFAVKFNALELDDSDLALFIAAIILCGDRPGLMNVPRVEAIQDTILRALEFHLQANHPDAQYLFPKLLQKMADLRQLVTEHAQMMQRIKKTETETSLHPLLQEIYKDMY

Turning to `O=C1CCCN1C1CCCCC1`, the call in test [1], in test [2] and in test [3] was inactive.
As to `CCCc1ccc(O)c(OC)c1`, the call in test [1], in test [3] and in test [4] was inactive. Further, the concentration at half-maximal activity (AC50) in test [2] is 57.2 µM (active).
As to `CCCCCCCCCCCC(=O)OCC`, the call in test [1], in test [2] and in test [4] was inactive.
`O=C(O[C@@H]1Cc2c(O)cc(O)cc2O[C@@H]1c1cc(O)c(O)c(O)c1)c1cc(O)c(O)c(O)c1`: the call in test [1], in test [2], in test [3] and in test [4] was inactive.
With `CCCC=C(C=O)CC`, the outcome in test [1] and in test [3] was inactive.
On to `O=C(C=Cc1ccccc1)OCCc1ccccc1`, for which the call in test [1] and in test [3] was inactive. Also, the AC50 in test [2] was 3.05 µM (active).
Turning to `C=CC(C)(CCC=C(C)C)OC(=O)C=Cc1ccccc1` (stereo not given), the compound was classed as inactive in test [1]. Further, the AC50 in test [2] was 4.97 µM (active); in test [3], 2.75 µM (active).
With `CC(=O)c1ccccc1O`, the compound was classed as inactive in test [1], in test [2] and in test [3].
For the compound `O=C(OCc1ccccc1)c1ccc(O)cc1`, the compound was called inactive in test [1]. Moreover, the concentration at half-maximal activity (AC50) in test [2] was 49.9 µM (active).
For `CCc1occc(=O)c1O`, in test [5], the compound was classed as inactive.
For the compound `C=C(C)C1CC=C(C)CC1` (stereo not given), the compound was called inactive in test [1], in test [3] and in test [4].
For the compound `CC(=O)OCC=C(C)C`, the compound was classed as inactive in test [1], in test [6], in test [2] and in test [3].
For `C=CCCCCCCCCOC(C)=O`, the compound was classed as inactive in test [1] and in test [2].
As to `CCC(C)(O)CCCC(C)C` (stereo not given), the compound was classed as inactive in test [1], in test [2] and in test [3].
`[Cl][Sc]([Cl])[Cl]`: the call in test [1], in test [6], in test [3] and in test [4] was inactive.
With `CCCCOC(=O)C(C)CC` (stereo not given), the result in test [5] was inactive.
Regarding `CC(C)(O)Cc1ccccc1`, the outcome in test [5], in test [7], in test [6] and in test [3] was inactive.
Turning to `CC(C)=NNC(N)=S`, the compound was called inactive in test [5], in test [7] and in test [3].
With `N#Cc1ccc(C2CCCc3cncn32)cc1` (stereo not given), the compound was called inactive in test [5], in test [7], in test [2], in test [3] and in test [4].
As to `CC1=C(O)C(=O)C(C)O1` (stereo not given), the compound was classed as inactive in test [5], in test [7], in test [6] and in test [4].
For the compound `CC(C)c1cc(C(C)C)cc(C(C)C)c1`, the compound was called inactive in test [5], in test [6] and in test [2]. Also, the AC50 in test [3] is 26.9 µM (active).
As to `CCCCCCCCCCCCCc1ccccc1`, the call in test [5] and in test [2] was inactive.
Turning to `CC(CC(C)C)=NO`, the result in test [5] and in test [6] was inactive.
As for `CC(C)C(=O)OCCOc1ccccc1`, the compound was classed as inactive in test [5] and in test [2].
As for `CC(C=O)c1ccccc1` (stereo not given), the compound was called inactive in test [5] and in test [2]. Further, in test [3], the concentration at half-maximal activity (AC50) was 5.82 µM (active).
As to `CC1CCC(C(C)(C)S)C(=O)C1` (stereo not given), in test [5], the result was inactive. Also, the concentration at half-maximal activity (AC50) in test [2] was 81.1 µM (active).
In the case of `C=C(C)C1CC=C(C)C(OC(C)=O)C1` (stereo not given), the outcome in test [5], in test [6], in test [2], in test [3] and in test [4] was inactive.
Consider `CCCCCCCCCC(C)=O`, for which the result in test [5], in test [2] and in test [3] was inactive.
For `CCCC/C=C/C=C\C=O`, in test [5], the outcome was inactive. In addition, the values for the AC50 in test [2] and in test [3] were 7.73 µM (active) and 1.57 µM (active), respectively.
Take `CC(C)(CO)COC(=O)C(C)(C)CO`: the compound was classed as inactive in test [5], in test [7] and in test [3].
On to `COc1cc(O)c(C(=O)c2ccccc2)cc1S(=O)(=O)O`, for which the compound was classed as inactive in test [5], in test [2] and in test [3].
`CC1=CP(=O)(c2ccccc2)CC1` (stereo not given): the compound was called inactive in test [5], in test [6], in test [3] and in test [4].
Consider `CCOC(=O)CC(=O)c1ccccc1`, for which the call in test [5], in test [2] and in test [3] was inactive.
For the compound `C=Cc1cccc(C)c1`, the compound was classed as inactive in test [5], in test [2] and in test [3].
`CC(C)(CO)C(O)C(=O)NCCCO` (stereo not given): the compound was classed as inactive in test [5] and in test [2].
In the case of `[Cl][Eu]([Cl])[Cl]`, the result in test [5], in test [2] and in test [3] was inactive.
For the compound `c1ccc(-c2nc3ccccc3[nH]2)cc1`, the call in test [5] and in test [2] was inactive. In test [3], the AC50 is 23.4 µM (active).
Regarding `CC(C)OC(=O)c1ccccc1`, the call in test [5], in test [7], in test [6] and in test [4] was inactive.
